In PubChem BioAssay (Tox21):
Records with an inconclusive call do not appear. Entries that show only a call come without a potency. Unmarked numbers belong to inactive results. Active and inactive are the calls of the source. Calls follow the shape of the dose curve; as a rule, active = well fitted curve in the direction sought with a large enough effect in the repeat runs; inconclusive = weak or mixed curves; inactive = no such curve, though single readings can be large; an effect the other way counts as inactive or inconclusive.

Key:
[1] = molecular target: Cytochrome P450 2C9 (Homo sapiens) (UniProt P11712); experiment: Cytochrome P450 Family 2 Subfamily C Member 9 (CYP2C9) small molecule antagonists: luciferase reporter qHTS assay (AID 1671198); settings: P450-Glo CYP2C9 enzyme assay, luciferin luminescence; series mostly up to 115 µM
Cytochrome P450 2C9 (Homo sapiens), sequence (P11712 whole entry, looked up): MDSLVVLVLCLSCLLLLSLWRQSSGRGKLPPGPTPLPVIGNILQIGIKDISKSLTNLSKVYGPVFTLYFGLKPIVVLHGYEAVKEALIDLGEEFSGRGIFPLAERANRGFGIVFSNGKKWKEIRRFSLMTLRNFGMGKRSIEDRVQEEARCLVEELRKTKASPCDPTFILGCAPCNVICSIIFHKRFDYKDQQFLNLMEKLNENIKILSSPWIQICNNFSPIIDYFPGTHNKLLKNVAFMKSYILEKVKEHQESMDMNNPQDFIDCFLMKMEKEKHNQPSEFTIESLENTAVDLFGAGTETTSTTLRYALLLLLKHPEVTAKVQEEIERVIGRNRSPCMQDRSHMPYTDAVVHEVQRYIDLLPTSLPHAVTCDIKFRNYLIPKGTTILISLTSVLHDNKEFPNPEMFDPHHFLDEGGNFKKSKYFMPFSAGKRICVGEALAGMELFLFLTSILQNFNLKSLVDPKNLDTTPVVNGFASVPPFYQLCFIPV
Summary of the method: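 CYP2C9 activity was measured with a P450-Glo proluciferin substrate. Enzyme–substrate mix was held with compound for 10 min at room temperature, then NADPH regeneration solution was added for 1 h at 37C. Luciferin product was read as luminescence.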

[2] = molecular target: Cytochrome P450 1A2 (Homo sapiens) (UniProt P05177); experiment: Cytochrome P450 Family 1 Subfamily A Member 2 (CYP1A2) small molecule antagonists: luciferase reporter qHTS assay (AID 1671199); settings: P450-Glo CYP1A2 enzyme, luciferin luminescence, 1 h; series mostly up to 53 µM
Cytochrome P450 1A2 (Homo sapiens), sequence (P05177 whole entry, looked up): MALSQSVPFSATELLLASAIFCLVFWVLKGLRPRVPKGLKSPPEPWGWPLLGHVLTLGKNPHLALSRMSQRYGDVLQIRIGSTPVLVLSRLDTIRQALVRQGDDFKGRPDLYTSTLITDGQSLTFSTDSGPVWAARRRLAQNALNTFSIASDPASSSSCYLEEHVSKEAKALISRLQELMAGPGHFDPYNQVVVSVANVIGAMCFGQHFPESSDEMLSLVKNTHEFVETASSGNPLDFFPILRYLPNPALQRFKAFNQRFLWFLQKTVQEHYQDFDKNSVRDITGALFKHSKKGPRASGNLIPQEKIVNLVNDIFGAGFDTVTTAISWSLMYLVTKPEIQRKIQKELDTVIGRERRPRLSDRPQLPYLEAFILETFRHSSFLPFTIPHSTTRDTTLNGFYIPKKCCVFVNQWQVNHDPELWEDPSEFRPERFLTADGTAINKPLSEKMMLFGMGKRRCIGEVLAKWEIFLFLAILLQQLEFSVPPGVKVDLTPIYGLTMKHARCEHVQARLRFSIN
Summary of the method: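 Quantitative high-throughput format using the P450-Glo CYP1A2 system. Reaction initiated by NADPH regeneration solution, 1 h at room temperature, then stopped with detection reagent; luminescence measured 20 min later.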

[3] = molecular target: Voltage-gated inwardly rectifying potassium channel KCNH2 (Homo sapiens) (UniProt Q12809); experiment: Human Ether-a-go-go-Related Gene (hERG) channel small molecule antagonists: fluorescence cell-based qHTS assay (AID 1671200); settings: hERG-U2OS cells, FluxOR thallium flux fluorescence; series mostly up to 76.8 µM;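 as to activity change, negative = inhibition: hERG-expressing U2OS cells given a thallium stimulus after FluxOR II dye loading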
Voltage-gated inwardly rectifying potassium channel KCNH2 (Homo sapiens), sequence (Q12809 whole entry, looked up): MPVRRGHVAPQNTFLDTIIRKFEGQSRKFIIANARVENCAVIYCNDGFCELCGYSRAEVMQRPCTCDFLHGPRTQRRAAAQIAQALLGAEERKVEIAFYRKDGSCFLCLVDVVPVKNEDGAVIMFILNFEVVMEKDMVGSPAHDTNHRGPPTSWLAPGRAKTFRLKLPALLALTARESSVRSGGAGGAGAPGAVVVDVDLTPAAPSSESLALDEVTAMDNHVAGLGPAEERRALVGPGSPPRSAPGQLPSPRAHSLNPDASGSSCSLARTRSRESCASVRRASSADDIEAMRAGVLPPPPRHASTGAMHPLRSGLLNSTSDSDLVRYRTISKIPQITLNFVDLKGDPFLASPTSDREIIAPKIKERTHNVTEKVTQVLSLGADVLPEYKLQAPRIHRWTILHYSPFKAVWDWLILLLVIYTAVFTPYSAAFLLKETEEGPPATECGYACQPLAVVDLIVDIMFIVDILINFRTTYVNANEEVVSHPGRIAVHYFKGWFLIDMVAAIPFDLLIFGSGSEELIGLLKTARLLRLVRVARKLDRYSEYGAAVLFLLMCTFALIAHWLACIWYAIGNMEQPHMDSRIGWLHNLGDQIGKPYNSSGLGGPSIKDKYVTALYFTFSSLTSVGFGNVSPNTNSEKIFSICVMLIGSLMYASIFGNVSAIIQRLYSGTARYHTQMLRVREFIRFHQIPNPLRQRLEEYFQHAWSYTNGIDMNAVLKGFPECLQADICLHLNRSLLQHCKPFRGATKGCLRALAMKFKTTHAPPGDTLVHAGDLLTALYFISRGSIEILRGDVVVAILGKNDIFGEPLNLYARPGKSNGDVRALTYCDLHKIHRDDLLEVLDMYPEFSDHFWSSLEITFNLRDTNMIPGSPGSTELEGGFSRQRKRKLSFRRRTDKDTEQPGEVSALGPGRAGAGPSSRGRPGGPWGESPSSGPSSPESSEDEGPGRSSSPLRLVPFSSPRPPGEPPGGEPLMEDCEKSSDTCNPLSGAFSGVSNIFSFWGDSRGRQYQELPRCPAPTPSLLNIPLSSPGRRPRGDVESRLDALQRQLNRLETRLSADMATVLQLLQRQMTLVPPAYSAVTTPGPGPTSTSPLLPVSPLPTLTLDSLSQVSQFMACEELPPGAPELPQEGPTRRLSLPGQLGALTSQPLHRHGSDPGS
Summary of the method: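 Kinetic two-minute fluorescence traces, sampled at 1 s, were collected following thallium stimulus of U2OS cells (1000 per well) that had been cultured overnight at 37 C and loaded with FluxOR II.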

[4] = molecular target: Cytochrome P450 3A4 (Homo sapiens) (UniProt P08684); experiment: Cytochrome P450 Family 3 Subfamily A Member 4 (CYP3A4) small molecule antagonists: luciferase reporter qHTS assay (AID 1671201); settings: P450-Glo CYP3A4 enzyme, luciferin luminescence, 1 h; series mostly up to 115 µM
Cytochrome P450 3A4 (Homo sapiens), sequence (P08684 whole entry, looked up): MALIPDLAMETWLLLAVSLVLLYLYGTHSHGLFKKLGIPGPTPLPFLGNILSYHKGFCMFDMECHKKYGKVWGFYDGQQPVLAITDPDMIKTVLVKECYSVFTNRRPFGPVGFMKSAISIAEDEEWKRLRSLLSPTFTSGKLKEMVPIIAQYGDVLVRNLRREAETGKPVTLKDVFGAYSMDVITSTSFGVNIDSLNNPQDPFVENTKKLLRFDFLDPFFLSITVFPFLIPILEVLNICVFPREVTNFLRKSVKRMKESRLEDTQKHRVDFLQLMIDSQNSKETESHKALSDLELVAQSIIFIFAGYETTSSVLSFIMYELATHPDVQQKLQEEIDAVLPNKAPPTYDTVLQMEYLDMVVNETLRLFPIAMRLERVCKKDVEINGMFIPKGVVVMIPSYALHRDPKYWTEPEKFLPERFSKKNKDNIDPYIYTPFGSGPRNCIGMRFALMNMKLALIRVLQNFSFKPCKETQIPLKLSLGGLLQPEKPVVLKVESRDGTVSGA
Summary of the method: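 Proluciferin-to-luciferin conversion by CYP3A4, NADPH-regenerated, 1 h RT; luminescence read as RLU. Ketoconazole as control.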
Also: nearly all actives have a fitted effect of over 50% in size.
Potency is read from the fitted curve at half-maximal effect.

O=C(Nc1ccccc1)c1ccccc1O
Potency [1]: 31.7 µM (active)
Potency [2]: 5.03 µM (active)
Potency [3]: inactive
Potency [4]: inactive

CCN(CC)CCOC(=O)C(Cc1cccc2ccccc12)CC1CCCO1 (configuration not stated)
Potency [1]: inactive
Potency [3]: 9.52 µM (active)

CN1C[C@H]2c3ccccc3Oc3ccc(Cl)cc3[C@@H]2C1
Potency [1]: inactive
Potency [2]: 7.76 µM (active)
Potency [4]: inactive

Cc1oc(-c2ccccc2)nc1CCOc1cccc2c1ccn2CCC(=O)O
Potency [1]: 22.4 µM (active)
Potency [2]: inactive
Potency [3]: inactive
Potency [4]: inactive

CC(COCCO)OCCO (configuration not stated)
Potency [1]: inactive
Potency [2]: inactive
Potency [3]: inactive
Potency [4]: inactive

CCC(Cl)CCC(Cl)C(Cl)CC(Cl)C(Cl)C(Cl)CCl (configuration not stated)
Potency [1]: inactive
Potency [2]: inactive
Potency [3]: inactive
Potency [4]: inactive

CCCCCCCCCCO[C@@H]1O[C@H](CO)[C@@H](O)[C@H](O)[C@H]1O
Potency [1]: inactive
Potency [2]: inactive
Potency [3]: inactive
Potency [4]: inactive

Cc1cccc(C)c1NC(=O)CN(CC(=O)O)CC(=O)O
Potency [1]: inactive
Potency [3]: inactive

CC1OC(=O)C(C)OC1=O (configuration not stated)
Potency [1]: inactive
Potency [2]: inactive
Potency [3]: inactive
Potency [4]: inactive

CC(C)(COC(=O)c1ccccc1)COC(=O)c1ccccc1
Potency [1]: 6.33 µM (active)
Potency [2]: 39.9 µM (active)
Potency [4]: inactive

CC1=CCCC(C)(C)C12CCC(C)O2 (configuration not stated)
Potency [1]: 79.6 µM (active)
Potency [3]: inactive

O=C1OC(CN2CCOCC2)CN1/N=C/c1ccc([N+](=O)[O-])o1 (configuration not stated)
Potency [1]: inactive
Potency [2]: inactive
Potency [3]: inactive
Potency [4]: inactive

CCc1c(C(=O)NN2CCCCC2)nn(-c2ccc(Cl)cc2Cl)c1-c1ccc(Br)cc1
Potency [1]: 8.94 µM (active)
Potency [2]: inactive
Potency [4]: inactive

C/C=C/C(=O)CC
activity change, negative = inhibition [1]: -11% [at 23.6 µM]
activity change, negative = inhibition [3]: 2.39% [at 15.8 µM]

CC(C)OC(=O)C(C)N(C(=O)c1ccccc1)c1ccc(F)c(Cl)c1 (configuration not stated)
Potency [1]: 7.96 µM (active)
Potency [2]: 63.3 µM (active)
Potency [3]: inactive
Potency [4]: 89.4 µM (active)

C=C1C(=C/C=C2\CCC[C@]3(C)[C@@H]([C@H](C)/C=C/[C@@H](O)C4CC4)CC[C@@H]23)C[C@@H](O)C[C@@H]1O
Potency [1]: 15.5 µM (active)
Potency [2]: inactive
Potency [3]: inactive
Potency [4]: inactive

CC(=O)NO
Potency [1]: inactive
Potency [2]: inactive
Potency [3]: inactive
Potency [4]: inactive

CCCCC
Potency [1]: inactive
Potency [2]: 78.4 µM (active)
Potency [3]: inactive
Potency [4]: inactive

CCCCC(CC)CN1C(=O)C2C3C=CC(C3)C2C1=O (configuration not stated)
Potency [1]: 7.96 µM (active)
Potency [2]: 17.8 µM (active)
Potency [4]: 1 µM (active)

COC(C)OC
Potency [1]: inactive
Potency [2]: inactive
Potency [3]: inactive
Potency [4]: inactive

O=C(CS)Nc1ccccc1
Potency [1]: 13.8 µM (active)
Potency [3]: inactive

COc1ccc(C(=O)N2CCN(CC(=O)N3CCOCC3)CC2)cc1
Potency [1]: inactive
Potency [2]: inactive
Potency [3]: inactive
Potency [4]: inactive

NS(=O)(=O)c1ccc(N2CCCCS2(=O)=O)cc1
Potency [1]: inactive
Potency [2]: inactive
Potency [3]: inactive
Potency [4]: inactive

NC(=O)C(c1ccccc1)(c1ccccc1)[C@@H]1CCN(CCc2ccc3c(c2)CCO3)C1
Potency [1]: inactive
Potency [2]: inactive
Potency [4]: inactive

CCCCCCCCCc1ccc(OCCOCCO)cc1
Potency [1]: 10.6 µM (active)
Potency [2]: inactive
Potency [3]: 8.17 µM (active)
Potency [4]: 8.39 µM (active)

CC(C)CC(=O)C1C(=O)c2ccccc2C1=O
Potency [1]: 17.8 µM (active)
Potency [2]: 35.6 µM (active)
Potency [3]: inactive
Potency [4]: inactive

Brc1c2ccccc2c(Br)c2ccccc12
activity change, negative = inhibition [1]: -3.76% [at 10.5 µM]
Potency [2]: 0.719 µM (active)
activity change, negative = inhibition [3]: -0.46% [at 6.97 µM]
activity change, negative = inhibition [4]: 1.1% [at 10.5 µM]

CC(=O)c1ccc2c(c1)N(CCCN(C)C)c1ccccc1S2
Potency [1]: inactive
Potency [2]: 11 µM (active)
Potency [4]: inactive

COc1ccc(C)cc1[N+](=O)[O-]
Potency [1]: inactive
Potency [2]: 10.2 µM (active)
Potency [3]: inactive
Potency [4]: 36.1 µM (active)

ClCCOCCOCCCl
Potency [1]: inactive
Potency [3]: inactive

CCOCC(O)COc1ccc(NC(=O)CC[S+](C)C)cc1 (configuration not stated)
Potency [1]: inactive
Potency [3]: inactive
Potency [4]: inactive

COc1ccc(S(=O)(=O)N2C(=O)[C@@](c3ccccc3OC)(N3C[C@H](O)C[C@H]3C(=O)N(C)C)c3cc(Cl)ccc32)c(OC)c1
Potency [1]: 39.9 µM (active)
Potency [4]: 0.0894 µM (active)

CCCCCCCC/C=C\CCCCCCCC(=O)OCC
Potency [1]: 71 µM (active)
Potency [3]: inactive

CCOC(=O)C(=O)CCc1ccccc1
Potency [2]: inactive
Potency [3]: inactive

CCOC(=O)c1cccnc1
Potency [1]: inactive
Potency [3]: inactive
Potency [4]: inactive

CC(C)(O)c1ccc(CNC(=O)c2cccnc2Oc2ccc(F)cc2)cc1
Potency [1]: 22.4 µM (active)
Potency [3]: inactive
Potency [4]: 31.7 µM (active)
